BAZ2B inh: qHTS Assay for Inhibitors of BAZ2B; Bromodomain adjacent to zinc finger domain protein 2B (Homo sapiens), Q9UIF8; AlphaScreen BAZ2B-H3K14Ac peptide displacement; Potency, µM (highest dose often 114 µM), hits mostly inhibitors; 360,000 compounds, 4.4% hits; AID 504333, 2011; note: nearly all actives have a fitted effect of over 60% in size
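Inhibition is scored as reduced AlphaScreen emission. The BAZ2B/b-H3(5-23)K14Ac complex (50 nM each) in PBS pH 7.4, 0.01% Tween-20 meets compound (up to 110 uM) for 30 min at RT before bead addition.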
G9a block: qHTS Assay for Inhibitors of Histone Lysine Methyltransferase G9a | G9a H3K9 monomethylation, AlphaScreen, 2 h | 350,000 compounds, 8.8% hits | Histone-lysine N-methyltransferase EHMT2 (Homo sapiens), Q96KQ7 | Potency, µM (series often up to 102 µM), most hits filed as inhibitors | AID 504332, 2011; note: nearly all actives have a fitted effect of over 75% in size
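Using a bead-based AlphaScreen, monomethylated H3K9 product from 2 h room-temperature reactions (G9a 20 nM, peptide 500 nM, SAM 20 uM) was detected with 0.5 ug/mL rabbit anti-H3K9me1 antibody.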
L3MBTL1 inh: qHTS Assay for the Inhibitors of L3MBTL1. AlphaScreen L3MBTL1–H3K9me1 peptide binding. AID 485360, 2010. Potency, µM (top dose mostly 57.1 µM), usual class: inhibitors. 230,000 compounds, 0.66% hits. Lethal(3)malignant brain tumor-like protein 1 (Homo sapiens), Q9Y468; note: nearly all actives have a fitted effect of over 60% in size
Target sequence (Q9Y468 whole entry, looked up): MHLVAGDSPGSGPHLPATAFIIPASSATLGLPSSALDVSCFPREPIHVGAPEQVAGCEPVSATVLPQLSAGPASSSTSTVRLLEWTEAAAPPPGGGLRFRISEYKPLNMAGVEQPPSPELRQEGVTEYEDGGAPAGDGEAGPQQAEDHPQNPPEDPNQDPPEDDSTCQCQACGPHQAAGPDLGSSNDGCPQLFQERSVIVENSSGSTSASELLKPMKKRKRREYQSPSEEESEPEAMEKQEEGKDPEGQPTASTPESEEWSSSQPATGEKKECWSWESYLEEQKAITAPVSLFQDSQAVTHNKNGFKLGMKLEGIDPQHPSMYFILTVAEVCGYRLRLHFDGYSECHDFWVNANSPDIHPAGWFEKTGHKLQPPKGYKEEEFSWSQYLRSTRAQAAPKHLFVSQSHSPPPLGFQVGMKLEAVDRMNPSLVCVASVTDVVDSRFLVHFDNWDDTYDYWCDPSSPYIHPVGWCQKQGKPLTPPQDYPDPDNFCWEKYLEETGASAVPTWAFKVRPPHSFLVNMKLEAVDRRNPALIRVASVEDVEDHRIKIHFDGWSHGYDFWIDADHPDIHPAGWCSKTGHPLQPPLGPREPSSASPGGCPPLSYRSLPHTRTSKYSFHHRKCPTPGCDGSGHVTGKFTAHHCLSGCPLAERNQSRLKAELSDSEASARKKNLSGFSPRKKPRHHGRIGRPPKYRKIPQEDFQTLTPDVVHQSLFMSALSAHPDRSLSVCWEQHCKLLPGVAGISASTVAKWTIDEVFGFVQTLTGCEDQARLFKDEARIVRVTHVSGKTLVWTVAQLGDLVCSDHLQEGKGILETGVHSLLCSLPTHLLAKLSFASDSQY
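AlphaScreen assay: L3MBTL1 (50 nM final) was preincubated 30 min at room temperature with biotinylated H3(1-15)K9me1 peptide (75 nM final), then 30 min with library compounds; streptavidin donor and nickel chelate acceptor beads (10 ug/mL final) added, 30 min dark.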
Sfp inh: qHTS Assay for Inhibitors of Bacillus subtilis Sfp phosphopantetheinyl transferase (PPTase); 4'-phosphopantetheinyl transferase ffp (Bacillus subtilis), Q9F4F7; Biochemical Sfp PPTase activity, qHTS; Potency, µM, actives largely listed as inhibitors; 310,000 compounds, 3.5% hits; AID 1490, 2009;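 note: the enzyme is Sfp with the accession as filed and its product quenches rhodamine fluorescence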
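Fluorescence-quenching assay with 15 nM Sfp, 5 uM rhodamine-CoA and 12.5 uM BHQ-2-labelled ybbR peptide in pH 7.6 Hepes/MgCl2 buffer. Enzyme was pre-incubated with compound for 15 min at room temperature. Rate was taken from the 30-min fluorescence change (525/598 nm).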
HP1b chromo inh: HTS for Inhibitors of HP1-beta Chromodomain Interactions with Methylated Histone Tails; 390,000 compounds, 0.56% hits; Chromobox protein homolog 1 (Homo sapiens), P83916; Potency, µM (highest dose often 114 µM), hits mostly inhibitors; AID 540317, 2011; AlphaScreen HP1-beta / biotin-H3K9me3 peptide binding; note: nearly all actives have a fitted effect of over 70% in size
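AlphaScreen: HP1-beta (50 nM) preformed 30 min with biotin-H3(1-18)K9me3 peptide (50 nM) in PBS pH 7.4, 0.01% Tween-20. Compound added for 30 min at RT, then streptavidin donor/nickel chelate acceptor beads (10 ug/mL) for 30 min.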
JMJD2A Tudor: qHTS Assay for Inhibitors of JMJD2A-Tudor Domain; Lysine-specific demethylase 4A (Homo sapiens), O75164; AlphaScreen JMJD2A-Tudor / H3K4me3 peptide binding; Potency, µM (doses to about 114 µM), usual class: inhibitors; 390,000 compounds, 4.4% hits; AID 504339, 2011; note: nearly all actives have a fitted effect of over 50% in size
Numbers stand for hits; i = inactive; ? = inconclusive; nt = no result shown; ! = not confirmed by another sample; [ ] = dose if it differs, or a comment. In the library only some 12% were active in any assay of this set; here they are far more common. Calls come from the whole dose curve; as a rule, active = well fitted curve in the direction sought with a large enough effect; inconclusive = small, poorly fitted or top-dose-only effect, or another doubt; inactive = no such curve, though single readings can be large; an effect the other way counts as inactive or inconclusive.

SMILES	BAZ2B inh	G9a block	L3MBTL1 inh	Sfp inh	HP1b chromo inh	JMJD2A Tudor
CCn1c(-c2nn(-c3ccccc3)ccc2=O)n[nH]c1=S	?	i	i	56.2µM	i	?
N#CC1(N2CCCCC2)CCCCC1	nt	i[12.7 µM]	nt	i	nt	nt
C[n+]1c2cc(N)ccc2cc2ccc(N)cc21	nt	?	nt	i	i	?
COc1ccc(NC2Oc3cc4c(cc3C(c3cc(OC)c(OC)c(OC)c3)C2C)OCO4)cc1 (stereo unspecified)	nt	nt	nt	nt	?	56µM
C=C(C)C(=O)Nc1cccc(C2=NOC3(C2)C[C@H](C(N)=O)N(C(=O)/C=C/C)C3)c1 (stereo partly specified)	7.08µM	?	nt	i	8.91µM	8.91µM
CCOc1ccc2nc(N(CCN(CC)CC)C(=O)c3ccc([N+](=O)[O-])cc3)sc2c1	nt	i	nt	?	i	i
CCOC(=O)N(c1ccccc1)P1(=S)OCCO1	i	?	i	40µM	i	i
Cn1c(=O)n(C)c2cc(N3CCCC3)c(NC(=O)Nc3ccccc3)cc21	50.1µM	i	nt	nt	i	i
CN1C(=O)NC(=O)/C(=C/c2ccc(C(=O)O)cc2)C1=O	i	i	nt	45µM	i	i[11.4 µM]
CCCCCCCCCC[N+](C)(C)CCCCCCCCCC	nt	i	nt	?	nt	nt
CC1CCCC(C2(O)C(=O)Nc3ccccc32)C1=O (stereo unspecified)	i	1.8µM	i[11.4 µM]	i	i	i
CCOC(=O)c1c(C)n(Cc2ccccc2)c2ccc(OCC(O)CN3C(=O)CNC3=O)cc12 (stereo unspecified)	i	i	i	i	i	i
C=CCc1c(C)[nH]c(=S)c(C#N)c1C	i	1.1µM	i	10µM	i	5µM
CC/C(CC(c1ccccc1)c1c(O)c2ccccc2oc1=O)=N\NC(N)=S (stereo unspecified)	i	i	i	?	?	3.2µM
Cc1c(O)c(O)cc2c1CC=C1[C@]3(C)CC[C@]4(C)CC[C@@](C)(C(=O)O)CC4[C@]3(C)CC[C@]12C (stereo partly specified)	nt	nt	nt	i	nt	nt
Clc1ccccc1C(c1ccccc1)(c1ccccc1)n1cccn1	nt	nt	nt	i	nt	nt
N/C(=N\N=C/c1ccc(-c2ccc(O)c(C(=O)O)c2)o1)N[N+](=O)[O-]	25µM	25µM	11µM	50µM	16µM	11µM
CCOC(=O)c1cnc2c(ccc3ccccc32)c1Nc1ccc(N(C)C)cc1	6.3µM	2.5µM	nt	nt	10µM	11µM
Cc1ccc(OCC(=O)NCCN2CCN(C(=O)COc3ccc(C)cc3)CC2)cc1	i	i	i	i	i	i
CC(=O)OCOCC(=O)OCO[P+](=O)C(OCOC(C)=O)c1cc([N+](=O)[O-])ccc1Oc1ccc(Br)cc1 (stereo unspecified)	nt	i	nt	i	nt	nt
Cc1cccn2c(=O)c(C=Nc3ccccc3)c(NCc3ccco3)nc12	?	50µM	i	50µM	i	i
O=c1c2ccccc2[se]n1-c1ccccc1	1.41µM	1.41µM!	i	0.794µM	?	8.91µM
CCN1C(=O)/C(=C/c2ccc3c(c2)CCN3CCCCl)C(=O)NC1=S	40µM	?	?	45µM	?	35µM
NC(N)=N/N=C\c1c(Cl)cccc1Cl	nt	i[2.33 µM]	nt	i	nt	nt
O=C1NC(=S)NC(=O)C12C(c1ccccc1)NC(=S)NC2c1ccccc1 (stereo unspecified)	i	?	i	?	i	i
SMILES	BAZ2B inh	G9a block	L3MBTL1 inh	Sfp inh	HP1b chromo inh	JMJD2A Tudor
Clc1ccc(Sc2oc(/C=N/n3cnnc3)cc2Br)cc1	i	i	i	i	i	89µM
COc1ccc(OCCOc2cccc(C=C3C(=O)NC(=O)NC3=O)c2)cc1	i	?	?	i	nt	nt
O=C1NC(=O)N(c2cccc(F)c2)C(=O)/C1=C/c1ccc(N2CCOCC2)cc1	i	nt	i	32µM	i	i
CC(c1ccccc1)n1cncc1C(=O)N1CCCC1=O (stereo unspecified)	?	50µM	i	i	i	?
CN1CCC23CCCC[C@H]2C1Cc1ccc(O)cc13 (stereo partly specified)	nt	i[12.7 µM]	nt	nt	nt	nt
CCOC(=O)c1c(C)n(Cc2ccc3c(c2)OCO3)c2ccc(O)cc12	?	?	nt	i	i	i
